Reference: the supplement of paper PMC4466140

biological target: AgAbp1; assay: SPOT peptide array binding signal intensity (averaged, normalized) (arbitrary units (background-subtracted, floor 0; scale differs between SH3 domains)); higher = stronger binding of the SH3 domain to the peptide
In short: (§1)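 E. coli BL21(DE3) was used to express GST-fused SH3 domains from four yeast species, which were then purified on glutathione Sepharose. These were incubated at 10 μg/ml in TBS-based blocking buffer overnight at 4°C on cellulose membranes carrying synthetic 15-mer peptides, in which cysteines were replaced by serines. Binding signal is the replicate average of normalized, background-subtracted spot intensity, in arbitrary units that differ between domains.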

Question: Which “SPOT peptide array binding signal intensity” value does the source give for KRRTSLFPWLHKPGI here?
Answer: 14

biological target: AgBbc1; assay: as above
In short: as §1

Question: KRRTSLFPWLHKPGI was tested. Which “SPOT peptide array binding signal intensity” value did it give?
Answer: 19.2

biological target: AgBem1-D1; assay: as above
In short: as §1

Question: How did the “SPOT peptide array binding signal intensity” value turn out when KRRTSLFPWLHKPGI was run?
Answer: 13

biological target: AgBzz1-D1; assay: as above
In short: as §1

Question: KRRTSLFPWLHKPGI was tested. Which “SPOT peptide array binding signal intensity” value did it give?
Answer: 15

biological target: AgBzz1-D2; assay: as above
In short: as §1

Question: KRRTSLFPWLHKPGI was tested. Which “SPOT peptide array binding signal intensity” value did it give?
Answer: 17

biological target: AgCyk3; assay: as above
In short: as §1

Question: For KRRTSLFPWLHKPGI, which “SPOT peptide array binding signal intensity” value is on record?
Answer: 4

biological target: AgFus1; assay: as above
In short: as §1

Question: With KRRTSLFPWLHKPGI as the binder, how does the “SPOT peptide array binding signal intensity” value read?
Answer: 202

biological target: AgHof1; assay: as above
In short: as §1

Question: How did the “SPOT peptide array binding signal intensity” value turn out when KRRTSLFPWLHKPGI was run?
Answer: 14

biological target: AgHse1; assay: as above
In short: as §1

Question: With KRRTSLFPWLHKPGI as the binder, how does the “SPOT peptide array binding signal intensity” value read?
Answer: 1230

biological target: AgLsb1; assay: as above
In short: as §1

Question: KRRTSLFPWLHKPGI was tested. Which “SPOT peptide array binding signal intensity” value did it give?
Answer: 1

biological target: AgLsb4; assay: as above
In short: as §1

Question: KRRTSLFPWLHKPGI was tested. Which “SPOT peptide array binding signal intensity” value did it give?
Answer: 53

biological target: AgMyo5; assay: as above
In short: as §1

Question: Which “SPOT peptide array binding signal intensity” value does the source give for KRRTSLFPWLHKPGI here?
Answer: ≤ 0

biological target: AgNbp2; assay: as above
In short: as §1

Question: Which “SPOT peptide array binding signal intensity” value does the source give for KRRTSLFPWLHKPGI here?
Answer: 196

biological target: AgRvs167; assay: as above
In short: as §1

Question: Which “SPOT peptide array binding signal intensity” value does the source give for KRRTSLFPWLHKPGI here?
Answer: 2.33

biological target: AgSho1; assay: as above
In short: as §1

Question: Which “SPOT peptide array binding signal intensity” value does the source give for KRRTSLFPWLHKPGI here?
Answer: 23

biological target: AgSla1-D1-D2; assay: as above
In short: as §1

Question: For KRRTSLFPWLHKPGI, which “SPOT peptide array binding signal intensity” value is on record?
Answer: 297

biological target: AgSla1-D3; assay: as above
In short: as §1

Question: For KRRTSLFPWLHKPGI, which “SPOT peptide array binding signal intensity” value is on record?
Answer: 5.5

biological target: CaAbp1-D1; assay: as above
In short: as §1

Question: With KRRTSLFPWLHKPGI as the binder, how does the “SPOT peptide array binding signal intensity” value read?
Answer: 736

biological target: CaAbp1-D2; assay: as above
In short: as §1

Question: With KRRTSLFPWLHKPGI as the binder, how does the “SPOT peptide array binding signal intensity” value read?
Answer: 682

biological target: CaBbc1; assay: as above
In short: as §1

Question: For KRRTSLFPWLHKPGI, which “SPOT peptide array binding signal intensity” value is on record?
Answer: 53.2

biological target: CaBem1-D1; assay: as above
In short: as §1

Question: How did the “SPOT peptide array binding signal intensity” value turn out when KRRTSLFPWLHKPGI was run?
Answer: ≤ 0

biological target: CaBzz1-D1; assay: as above
In short: as §1

Question: With KRRTSLFPWLHKPGI as the binder, how does the “SPOT peptide array binding signal intensity” value read?
Answer: 35

biological target: CaBzz1-D2; assay: as above
In short: as §1

Question: Which “SPOT peptide array binding signal intensity” value does the source give for KRRTSLFPWLHKPGI here?
Answer: 22

biological target: CaCyk3; assay: as above
In short: as §1

Question: With KRRTSLFPWLHKPGI as the binder, how does the “SPOT peptide array binding signal intensity” value read?
Answer: 5

biological target: CaFus1; assay: as above
In short: as §1

Question: With KRRTSLFPWLHKPGI as the binder, how does the “SPOT peptide array binding signal intensity” value read?
Answer: 727

biological target: CaHof1; assay: as above
In short: as §1

Question: For KRRTSLFPWLHKPGI, which “SPOT peptide array binding signal intensity” value is on record?
Answer: ≤ 0

biological target: CaHse1; assay: as above
In short: as §1

Question: Which “SPOT peptide array binding signal intensity” value does the source give for KRRTSLFPWLHKPGI here?
Answer: 42.8

biological target: CaLsb1; assay: as above
In short: as §1

Question: How did the “SPOT peptide array binding signal intensity” value turn out when KRRTSLFPWLHKPGI was run?
Answer: 0.5

biological target: CaLsb4; assay: as above
In short: as §1

Question: For KRRTSLFPWLHKPGI, which “SPOT peptide array binding signal intensity” value is on record?
Answer: 59.5

biological target: CaMyo5; assay: as above
In short: as §1

Question: KRRTSLFPWLHKPGI was tested. Which “SPOT peptide array binding signal intensity” value did it give?
Answer: 0.25

biological target: CaNbp2; assay: as above
In short: as §1

Question: With KRRTSLFPWLHKPGI as the binder, how does the “SPOT peptide array binding signal intensity” value read?
Answer: 402

biological target: CaRvs167; assay: as above
In short: as §1

Question: For KRRTSLFPWLHKPGI, which “SPOT peptide array binding signal intensity” value is on record?
Answer: 5.67

biological target: CaRvs167-3; assay: as above
In short: as §1

Question: For KRRTSLFPWLHKPGI, which “SPOT peptide array binding signal intensity” value is on record?
Answer: 34.2

biological target: CaSho1; assay: as above
In short: as §1

Question: KRRTSLFPWLHKPGI was tested. Which “SPOT peptide array binding signal intensity” value did it give?
Answer: 664

biological target: CaSla1-D1-D2; assay: as above
In short: as §1

Question: Which “SPOT peptide array binding signal intensity” value does the source give for KRRTSLFPWLHKPGI here?
Answer: 5.5

biological target: CaSla1-D3; assay: as above
In short: as §1

Question: KRRTSLFPWLHKPGI was tested. Which “SPOT peptide array binding signal intensity” value did it give?
Answer: ≤ 0

biological target: ScAbp1; assay: as above
In short: as §1

Question: How did the “SPOT peptide array binding signal intensity” value turn out when KRRTSLFPWLHKPGI was run?
Answer: 19

biological target: ScBbc1; assay: as above
In short: as §1

Question: KRRTSLFPWLHKPGI was tested. Which “SPOT peptide array binding signal intensity” value did it give?
Answer: 5.75

biological target: ScBem1-D1; assay: as above
In short: as §1

Question: Which “SPOT peptide array binding signal intensity” value does the source give for KRRTSLFPWLHKPGI here?
Answer: 2

biological target: ScBzz1-D1; assay: as above
In short: as §1

Question: How did the “SPOT peptide array binding signal intensity” value turn out when KRRTSLFPWLHKPGI was run?
Answer: 5.5

biological target: ScBzz1-D2; assay: as above
In short: as §1

Question: With KRRTSLFPWLHKPGI as the binder, how does the “SPOT peptide array binding signal intensity” value read?
Answer: 2.5

biological target: ScCyk3; assay: as above
In short: as §1

Question: With KRRTSLFPWLHKPGI as the binder, how does the “SPOT peptide array binding signal intensity” value read?
Answer: 311

biological target: ScFus1; assay: as above
In short: as §1

Question: For KRRTSLFPWLHKPGI, which “SPOT peptide array binding signal intensity” value is on record?
Answer: 224

biological target: ScHof1; assay: as above
In short: as §1

Question: Which “SPOT peptide array binding signal intensity” value does the source give for KRRTSLFPWLHKPGI here?
Answer: ≤ 0

biological target: ScHse1; assay: as above
In short: as §1

Question: For KRRTSLFPWLHKPGI, which “SPOT peptide array binding signal intensity” value is on record?
Answer: 2010

biological target: ScLsb1; assay: as above
In short: as §1

Question: Which “SPOT peptide array binding signal intensity” value does the source give for KRRTSLFPWLHKPGI here?
Answer: ≤ 0

biological target: ScLsb2; assay: as above
In short: as §1

Question: How did the “SPOT peptide array binding signal intensity” value turn out when KRRTSLFPWLHKPGI was run?
Answer: 7.5

biological target: ScLsb3; assay: as above
In short: as §1

Question: With KRRTSLFPWLHKPGI as the binder, how does the “SPOT peptide array binding signal intensity” value read?
Answer: 54

biological target: ScLsb4; assay: as above
In short: as §1

Question: For KRRTSLFPWLHKPGI, which “SPOT peptide array binding signal intensity” value is on record?
Answer: ≤ 0

biological target: ScMyo3; assay: as above
In short: as §1

Question: KRRTSLFPWLHKPGI was tested. Which “SPOT peptide array binding signal intensity” value did it give?
Answer: 3

biological target: ScMyo5; assay: as above
In short: as §1

Question: KRRTSLFPWLHKPGI was tested. Which “SPOT peptide array binding signal intensity” value did it give?
Answer: 1.5

biological target: ScNbp2; assay: as above
In short: as §1

Question: With KRRTSLFPWLHKPGI as the binder, how does the “SPOT peptide array binding signal intensity” value read?
Answer: 230

biological target: ScPex13; assay: as above
In short: as §1

Question: How did the “SPOT peptide array binding signal intensity” value turn out when KRRTSLFPWLHKPGI was run?
Answer: 1

biological target: ScRvs167; assay: as above
In short: as §1

Question: Which “SPOT peptide array binding signal intensity” value does the source give for KRRTSLFPWLHKPGI here?
Answer: 7.67

biological target: ScSho1; assay: as above
In short: as §1

Question: For KRRTSLFPWLHKPGI, which “SPOT peptide array binding signal intensity” value is on record?
Answer: 512

biological target: ScSla1-D1-D2; assay: as above
In short: as §1

Question: With KRRTSLFPWLHKPGI as the binder, how does the “SPOT peptide array binding signal intensity” value read?
Answer: 56.5

biological target: ScSla1-D3; assay: as above
In short: as §1

Question: KRRTSLFPWLHKPGI was tested. Which “SPOT peptide array binding signal intensity” value did it give?
Answer: ≤ 0

biological target: SpAbp1-D1; assay: as above
In short: as §1

Question: With KRRTSLFPWLHKPGI as the binder, how does the “SPOT peptide array binding signal intensity” value read?
Answer: 420

biological target: SpBbc1; assay: as above
In short: as §1

Question: With KRRTSLFPWLHKPGI as the binder, how does the “SPOT peptide array binding signal intensity” value read?
Answer: ≤ 0

biological target: SpBzz1-D1; assay: as above
In short: as §1

Question: How did the “SPOT peptide array binding signal intensity” value turn out when KRRTSLFPWLHKPGI was run?
Answer: 27
